{
  "source": "PubChem BioAssay (EPA / NIEHS)",
  "note": "The source holds several records for some structures; these can differ, active in one and inactive in another. The source made the active and inactive calls. Rule for the calls: active = hit-call score of the fitted dose curve at least 0.9, where 1 is the maximum; inactive = score below 0.9.",
  "data": [
    {"assay": "CCTE_Shafer_MEA_dev_per_network_spike_spike_percent: CCTE's Neural Network Formation Assay for Percent of Spikes in a Network Spike, Shafer Lab (AID 2284054)", "method": "CCTE_Shafer_MEA_dev assay is conducted using Axion Biosystems 48 well microelectrode array (MEA) plates and Maestro recording system. Each well of the MEA plate contains a grid of 16 microelectrodes embedded in the culture surface. Electrically active cells, such as neurons, can be cultured over the electrodes, and electrical activity in these cells can be recorded extracellularly. The spontaneous firing of neurons is captured from each electrode on a microsecond timescale providing both temporally and spatially precise data. […] The CCTE_Shafer_MEA_dev assay uses primary cultures of rat cortical neurons. Recordings are made on days post-plating 5, 7, 9 and 12. As these cultures mature over time, neural networks develop functional activity and form cohesive networks in which electrical activity can be highly coordinated. CCTE_Shafer_MEA_dev_per_network_spike_spike_percent is 1 of 19 assay components of the CCTE_Shafer_MEA_dev assay. It measures the percent of spikes (action potential firings) in a network spike (temporally-clustered group of spikes across multiple electrodes) as the number of spikes that occur within a 0.05 s time window at the peak of a network spike divided by the total number of spikes during a recording in a microelectrode array (MEA) using Axion Biosystems Maestro 768 channel amplifier with the AxIS adaptive spike detector. To collapse across multiple recordings made on days post-plating 5, 7, 9 and 12, the trapezoidal area-under-the-curve of the component is calculated.Data from the assay component CCTE_Shafer_MEA_dev_per_network_spike_spike_percent was analyzed into 1 assay endpoint. This assay endpoint, CCTE_Shafer_MEA_dev_per_network_spike_spike_percent, was analyzed in the negative analysis fitting direction relative to DMSO as the negative control and baseline of activity. Using a type of functional reporter, gain or loss-of-signal activity can be used to understand electrical activity.\nOn the day prior to culture, each well was coated thoroughly with 150 uL of 0.05% polyethyleneimine (PEI, Sigma Cat P3143) in 50 mM HEPES (Sigma Cat H7523) at a pH of 8. The plate was incubated at 37C for one hour. PEI was rinsed out with 500 uL of sterile water three times. Plates were stored at 4C until the day of culture. This culture was plated at a seeding density of 1.5 x 10^5 cells/well on a 48-well MEA plate, prepared as described above. Cells were administered via a 25 uL media/laminin ([…]; Sigma Cat L2020-1MG) drop directly onto the microelectrode array, as adding the cells with the laminin results in better attachment than pre-coating with laminin. After 2 hours, an additional 475 uL of cortical media was added and the cells returned to the incubator. Exposure starts at day 0 of plating and is continued over twelve days of network development until the experiment is terminated. Cells are fed with fresh medium on DIV 5 and 9, following the recordings on those days. The entire volume of media in the well is exchanged and any vehicle or compound treatment is renewed. Complete details are found in OP-NHEERL/ISTD/SBB/TJS/2015-03-r0 (available on request, email shafer.tim@epa.gov). Measurement of the electrical activity is non-invasive, and recordings can be made from the same plate over multiple different days of the culture. In cortical neurons, this allows for the measurement of extracellular action potentials over the period during which networks form in the MEA plate.", "values": [
      {"smiles": "FC(F)(F)C(F)(F)C(F)(F)C(F)(F)C(F)(F)C(F)(F)CCI", "outcome": "inactive"},
      {"smiles": "O=c1[nH]cc(F)c(=O)[nH]1", "AC50": "0.607 µM (active)"},
      {"smiles": "CC(C)c1ccc(C(=O)N=C(N)N)cc1S(C)(=O)=O", "outcome": "inactive"},
      {"smiles": "CCCc1cc(=O)[nH]c(=S)[nH]1", "AC50": "24.9 µM (active)", "outcome": "inactive"},
      {"smiles": "CC(=O)Oc1ccccc1C(=O)O", "outcome": "inactive"},
      {"smiles": "OC[C@@H](O)[C@@H](O)[C@H](O)[C@H](O)CO", "outcome": "inactive"},
      {"smiles": "Cc1cc(=O)[nH]c(=S)[nH]1", "outcome": "inactive"},
      {"smiles": "C[Si]1(C)O[Si](C)(C)O[Si](C)(C)O[Si](C)(C)O1", "outcome": "inactive"},
      {"smiles": "C=CCc1ccc(O)c(OC)c1", "outcome": "inactive"}
    ]}
  ]
}
